High-throughput results (PubChem)
Most compounds without a hit are left out; they make up all but 4.3% or so of the library.
SMARCA2 activ = SMARCA2 function activation, primary screen | MG213 cells, MMTV-luciferase reporter, dexamethasone, overnight | activation, % at 9.1 µM | 1% of 370,000 active; in the data active = activation above about 7.8%;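 also: 0% = vehicle wells and 100% = reference activator wells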
MITF act = activators of MITF-driven TRPM1 promoter activity in SK-MEL-5 cells. activation, % at 12.5 µM. 0.75% of 300,000 active. SK-MEL-5 TRPM1-promoter luciferase, 24 h; % of positive control, neutral wells = 0;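 active = mean activation of at least 80% with every replicate also reaching 80%; inconclusive = mean reaches 80% but some replicate falls short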;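 also: 0% = neutral control wells and 100% = parthenolide positive control wells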
esBAF inh = SWI/SNF esBAF complex inhibition; mouse ES cells, Bmi1-luciferase knock-in reporter, 24 h; 100% = twice the neutral-well signal; reporter increase, % at 12.5 µM; 2% of 350,000 active; AID 602393; in the data active = activation above about 40%; inconclusive = no clear call, values can overlap the other calls;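 also: 0% = median of the plate's neutral control wells and 100% = double that signal; a rise in the Bmi1 reporter signal indicates esBAF inhibition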
FGF22 binding = binders of recombinant human FGF22 by thermal shift. 1.5% of 340,000 active. SYPRO orange fluorescence; percent of sucrose octasulfate shift, DMSO zero. Q9HCT0. activity (Tm shift, normalised), % at 9.99 µM. AID 651658;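 active = mean Tm shift, scaled 0 neutral to 100 positive control, at about 1.3% or above, every replicate too, limit read from the data; inconclusive = no clear call, values can overlap the other calls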
AF4-AF9 inh = inhibitors of human MLL-AF4/AF9 interaction; AlphaScreen, biotin-AF4 peptide binding to FLAG-AF9; 0.47% of 350,000 active; inhibition, % at 10 µM; P42568; AID 651704;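 active = every replicate reaching a set inhibition limit, whatever the replicate mean, cut at about 25% in these data; inconclusive = mean inhibition reaches that limit but some replicates miss it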;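 also: 0% = plate neutral control median and 100% = total signal loss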
Target sequence (P42568 whole entry, looked up): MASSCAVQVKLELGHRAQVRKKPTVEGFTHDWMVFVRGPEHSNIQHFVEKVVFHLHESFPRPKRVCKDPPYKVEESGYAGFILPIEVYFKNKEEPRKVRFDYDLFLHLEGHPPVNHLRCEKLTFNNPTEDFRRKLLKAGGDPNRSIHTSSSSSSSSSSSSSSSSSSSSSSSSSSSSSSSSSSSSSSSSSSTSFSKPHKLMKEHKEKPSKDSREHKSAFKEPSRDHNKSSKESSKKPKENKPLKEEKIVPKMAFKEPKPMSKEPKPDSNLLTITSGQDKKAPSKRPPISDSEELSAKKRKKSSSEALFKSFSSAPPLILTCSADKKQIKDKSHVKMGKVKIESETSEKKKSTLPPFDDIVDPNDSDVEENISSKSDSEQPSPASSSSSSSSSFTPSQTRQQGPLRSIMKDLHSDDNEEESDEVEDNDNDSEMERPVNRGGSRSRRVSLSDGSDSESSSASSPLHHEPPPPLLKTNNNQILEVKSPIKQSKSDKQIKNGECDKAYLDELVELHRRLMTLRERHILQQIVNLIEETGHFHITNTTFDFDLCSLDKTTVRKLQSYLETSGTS
Wnt bcat act = activators of Wnt/beta-catenin signaling | Wnt/beta-catenin reporter cell assay, activator, plate reader | activation, % at 9.35 µM | 1.2% of 300,000 active; in the data active = activation above about 30%, passing the limit was not always enough; inconclusive = no clear call, values can overlap the other calls;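 also: 0% = neutral control wells and 100% = positive control wells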
The depositor's hits bear a star.

Screening COc1ccc(C2=C(CN(C)C)C(c3ccccc3)c3ccccc3O2)cc1 (stereo unspecified) returned SMARCA2 activ -1, MITF act -8 and esBAF inh 71*.
Screening CN(C)CC#Cc1ccc([C@@H]2[C@@H](CO)N3CCCCN(S(=O)(=O)c4ccccc4)C[C@@H]23)cc1 returned esBAF inh 2, FGF22 binding 0 and AF4-AF9 inh 2.
Screening CC(C)c1ccc(NC(=O)CNS(=O)(=O)c2ccc(F)cc2)cc1 returned SMARCA2 activ -7, MITF act -4, esBAF inh 16, FGF22 binding 43*, AF4-AF9 inh -1 and Wnt bcat act 0.
`COc1cccc(NC(=O)Cc2ccccc2)c1` gave SMARCA2 activ 5, MITF act 69, esBAF inh 64*, FGF22 binding 0, AF4-AF9 inh 0 and Wnt bcat act inconclusive.
`CCCc1ccc2oc(C(=O)N3CCC(COC)C3)c(C)c2c1` (stereo unspecified) gave SMARCA2 activ 6, MITF act 103*, esBAF inh 54*, FGF22 binding 0, AF4-AF9 inh -5 and Wnt bcat act 11.
For Cc1[nH]c(=O)nc(NN=Cc2ccc(Cl)cc2)c1C(=O)Nc1ccc(Cl)cc1 the results were SMARCA2 activ 4, MITF act -2, FGF22 binding 43*, AF4-AF9 inh 3 and Wnt bcat act -6.
`Cc1ccc(-n2cc(CN3CCN(Cc4nccn4C)CC3)c(-c3cccc(C)c3)n2)cc1` gave SMARCA2 activ -2, MITF act 32, esBAF inh 11, FGF22 binding 0, AF4-AF9 inh 29* and Wnt bcat act 2.
For CCN1/C(=C2\C(=O)N(c3ccccc3)N=C2C)C=Cc2cc(C)ccc21 the results were SMARCA2 activ 3, MITF act -12, FGF22 binding 43*, AF4-AF9 inh 3 and Wnt bcat act -2.
`CC(C)(C)C(=O)NC(=S)NCCc1ccccc1` gave SMARCA2 activ 2, MITF act 61, esBAF inh 43* and Wnt bcat act 0.
For Cc1cccc(C(=O)Nc2ccc(O)c3c(=O)cc(-c4ccccc4Cl)oc23)c1 the results were SMARCA2 activ -1, MITF act 14, esBAF inh 33, FGF22 binding 45*, AF4-AF9 inh -1 and Wnt bcat act 1.
For CCC(C)NS(=O)(=O)c1ccc(NC(=O)C2CCCO2)cc1 (stereo unspecified) the results were SMARCA2 activ -1, MITF act 17, FGF22 binding 43*, AF4-AF9 inh -18 and Wnt bcat act 0.
`COC(=O)Cn1ncc2c(C)n(Cc3ccccc3)c(C)c2c1=O` gave SMARCA2 activ 1, MITF act 38, esBAF inh 52*, FGF22 binding 0, AF4-AF9 inh -5 and Wnt bcat act 11.
`COc1ccc(CN2C[C@@H](O)COC[C@@H]3O[C@H](CC(=O)NCc4ccccc4Cl)CC[C@H]32)cc1` gave esBAF inh 9, FGF22 binding 0 and AF4-AF9 inh 3.
Screening Cc1ccc(NC(=O)Cn2cnc3cc([N+](=O)[O-])ccc3c2=O)c(Cl)c1 returned SMARCA2 activ -6, MITF act -16, FGF22 binding 0, AF4-AF9 inh -5 and Wnt bcat act -2.
`COc1ccc(C(=O)C2CCCN(C(=O)Cn3cncn3)C2)cc1OC` (stereo unspecified) gave SMARCA2 activ -3, MITF act 7, esBAF inh 0, FGF22 binding 0, AF4-AF9 inh 2 and Wnt bcat act -3.
For CC(=O)N1[C@@H]2c3ccc(-c4cccc(F)c4)c(=O)n3C[C@H]1[C@H](CO)[C@H]2C(=O)NCC1CC1 the results were esBAF inh 0, FGF22 binding 0 and AF4-AF9 inh -1.
For Cc1ccc2[nH]c(CN3CCC(CO)(CC4CCCCO4)CC3)c(C)c2c1 (stereo unspecified) the results were SMARCA2 activ -4, MITF act -8, esBAF inh -1, FGF22 binding 43*, AF4-AF9 inh 12 and Wnt bcat act 2.
COc1ccc(/C=N/NC(=O)c2ccc(CSc3nncn3C)cc2)cc1OC was read as SMARCA2 activ -3, MITF act -15, esBAF inh -3, FGF22 binding 0, AF4-AF9 inh -1 and Wnt bcat act 0.
For Oc1ccccc1/C=N/N1CCCCC1 the results were SMARCA2 activ -1, MITF act 38, FGF22 binding 0, AF4-AF9 inh -2 and Wnt bcat act 5.
`CO[C@H]1CN(C)C(=O)c2cc(NC(=O)c3ccc(F)cc3)ccc2OC[C@H](C)N(C(=O)CC2CC2)C[C@H]1C` gave esBAF inh 4.
`CN(C)C(=O)c1cccc(-c2ccc([C@@H]3[C@H]4CN(CC5CCOCC5)CCCCN4[C@H]3CO)cc2)c1` gave esBAF inh 3, FGF22 binding 0 and AF4-AF9 inh 3.
`C=CCNC(=S)NC1CC(C)(C)NC(C)(C)C1` gave SMARCA2 activ -1, MITF act 4, FGF22 binding 0, AF4-AF9 inh -3 and Wnt bcat act -1.
For O=c1c2ccccc2oc2cc(-c3ccc(CN4CCOCC4)cc3)ccc12 the results were SMARCA2 activ 5, MITF act inconclusive, esBAF inh 77*, FGF22 binding 0, AF4-AF9 inh 9 and Wnt bcat act inconclusive.
Cc1ccc(C(=O)O/N=C(\N)c2ccc(Br)cc2)cc1C was read as SMARCA2 activ 3, MITF act 55 and esBAF inh 53*.
`CN(C)C(=O)c1ccc(-c2ccc([C@@H]3[C@@H](CO)N4CCCCN(S(C)(=O)=O)C[C@H]34)cc2)cc1` gave FGF22 binding 0 and AF4-AF9 inh 30*.
`COc1ccc2c3c(n(C)c2c1)[C@H](CO)N(C(=O)C1CCCCC1)CC31CCN(C(=O)CN(C)C)CC1` gave FGF22 binding 0 and AF4-AF9 inh 11.
Screening C[C@@H]1CN([C@H](C)CO)C(=O)CCCn2nncc2CO[C@H]1CN(C)C(=O)Nc1cccc(C(F)(F)F)c1 returned esBAF inh -4, FGF22 binding 0 and AF4-AF9 inh -1.
Screening Cc1ccccc1CC1(CO)CCCN(Cc2c(C)nn(C)c2Cl)C1 (stereo unspecified) returned SMARCA2 activ 3, MITF act -10, FGF22 binding 44*, AF4-AF9 inh 0 and Wnt bcat act -4.
`N#C/C(=C/c1ccc(N2CCOCC2)o1)c1ccc(Br)cc1` gave SMARCA2 activ 3 and MITF act 63.
For COc1cc(CCC(=O)OCC(=O)N(CC(C)C)C2CCS(=O)(=O)C2)cc(OC)c1OC (stereo unspecified) the results were SMARCA2 activ 2, MITF act -5, esBAF inh -1, FGF22 binding 0 and AF4-AF9 inh -1.
Screening Cc1cc(C(=O)Nc2ccc3c(c2)C(=O)N(C)[C@@H]2CC[C@H](CC(=O)O)O[C@@H]2CO3)no1 returned esBAF inh 2 and FGF22 binding 0.
